Consider 106 compounds from ChEMBL document CHEMBL4513216, “Probing the Open Global Health Chemical Diversity Library for Multistage-Active Starting Points for Next-Generation Antimalarials” (ACS Infect Dis, 2020).

The structures appear in SMILES notation. Screen size: about 68,000 compounds; about 2,700 (4%) showed an effect of 50% or more. The entries come from a sample that favours strong results as a whole.

The experiment concerns Plasmodium berghei. Nature of the experiment: Screen against P. berghei liver stage (PbLuc), transformed with Luciferase, at 2uM. It is filed as functional, HepG2. The settings on record: tested at 2 uM.
For `CCC1CN(C(=O)COc2ccc(C(=O)NC3CC3)cc2)CCO1` (stereo unspecified), the INHIBITION is given as 32.93%.
Then `COc1ccc(OC)c(C(C)NC(=O)Nc2nnc(C)s2)c1` (stereo unspecified), with -10.7%.
As for `O=C(NCC1CCOC1)N1CCN(Cc2ccc3c(c2)CCO3)CC1` (stereo unspecified), the INHIBITION was 10.62%.
Then `Cc1nn(C)c(C)c1C1CCCN1Cc1cccc(C(N)=O)c1` (stereo unspecified), with 15.91%; and `CCn1c(CC2CCN(S(=O)(=O)N3CCCCC3)CC2)nn(C)c1=O`, with 50.41%.
Then `Cc1ncc(CNCC(=O)NC2CCCCC2)n1-c1ccccc1`, with 21.97%; and `CCS(=O)(=O)NCC1OCCc2cn(CC3CCOCC3)nc21` (stereo unspecified), with 62.4%.
For `COc1nccc(N2CC[C@H](CO)[C@@H](O)C2)c1C#N` the value was 5.38%.
As to `COc1c(CNCCNC(=O)c2ccccc2F)c(C)nn1C`, the INHIBITION came out at 67.69%.
For `Cc1nc(CN2CCOC(c3ccc(Cl)cc3)C2)oc1C` (stereo unspecified) the value was 5.28%; for `COCCOc1cccc(C(=O)N2CCCCC2c2nccs2)c1` (stereo unspecified), 4.41%.
Then `CCn1ncc(NC(=O)c2cc(C3CC3)nc3c2c(C)nn3C)c1C`, with 52.52%.
Then `CCOc1ncccc1C(=O)N1CCCC1Cn1nc(C)cc1C` (stereo unspecified), with 11.95%.
For `O=C(c1ccc(O)nc1)N1CCN(C(=O)c2ccc(F)cc2F)CC1`, the INHIBITION turned out to be 19.06%.
Then `O=C(Nc1ccc(F)cc1)C(c1ccccc1)N1CCOCC1` (stereo unspecified), with 71.1%.
Consider `Cc1nc(NC(=O)c2ccc(-n3ncc(C#N)c3N)cc2)sc1C`, for which the INHIBITION came to 78.98%.
In the case of `Cc1cccc2nc(C(=O)N3CCCC[C@]4(C)NC(=O)CCC[C@H]34)cn12`, the INHIBITION came to 29.06%.
Then `Cc1nn(C)c(N(C)C)c1CNCc1ccccc1Cn1cccn1`, with -40.27%; and `CCn1c(C2CCN(C(=O)c3cc(CC(C)C)no3)CC2)nn(C)c1=O`, with 51.31%; and `CN1CCN(CCn2cnc3c(F)cccc3c2=O)CC1`, with 30.42%.
For `Cc1ncc2c(c1CNC(=O)C1(C)CCCCO1)CCNC2` (stereo unspecified) the value was -17.55%; for `COCCN1C(=O)CCC12CCC(NCc1cccnc1OC)CC2` (stereo unspecified), 12.95%; for `O=C(CS(=O)(=O)Cc1ccc(F)cc1)NCc1ccccc1F`, -54.34%.
Regarding `CC(C)(C#N)CCCS(=O)(=O)c1nccn1-c1cccc(F)c1`, the INHIBITION is 19.33%.
As to `Cc1nc(CCCNC(=O)C2CC(=O)N(C(C)(C)C)C2)sc1C` (stereo unspecified), the INHIBITION was determined as 13.87%.
For the compound `O=C(c1ccno1)N1CCCC(c2ncncc2-c2ccncc2)C1` (stereo unspecified), the INHIBITION is 6.13%.
For the compound `O=C(CCc1cn[nH]c1)N1CCC(C2CCN(c3ncccn3)CC2)C1` (stereo unspecified), the INHIBITION is given as 45.48%.
Then `N#Cc1ccc(F)c(CNc2ccc(F)cc2OCCO)c1`, with -17.04%; and `Cc1ncsc1C(=O)N(C)CCc1ccncc1`, with -3.38%.
Then `CN(C)C(=O)COCC1CN(Cc2ccco2)Cc2ncn(C)c21` (stereo unspecified), with -45.9%; and `CN1CCCC1CCn1ccnc1-c1nc(-c2ccccc2)no1` (stereo unspecified), with 17.37%.
For `Cc1cnn(CC(C)NCc2ccc(OCc3cccnc3)cc2)c1` (stereo unspecified) the value was 16.18%; for `O=C(CCc1ccc(-c2ccccc2)[nH]1)N1CCCC(n2ccnc2)C1` (stereo unspecified), -13.92%.
Take `CCc1nnc(CNC(=O)CCC2CCCCN2C)s1` (stereo unspecified): the INHIBITION was found to be -22.64%.
For `CCc1[nH]ncc1C(=O)N1CCCC(n2nc(C)cc2C)C1` (stereo unspecified) the value was 12.75%; for `COC(=O)CCNC(=O)c1ccc(OCc2ccccc2)nc1`, -45.68%.
For `COc1cc(C)c(CN2CCc3nc4ccsc4c(=O)n3CC2)cc1C` the value was 36.56%; for `Cc1nc(C(=O)N2CCCCC2)nn1-c1ccccc1Cl`, 60.09%; for `Cc1ccc(-c2nnc(CNCCn3cccn3)o2)cc1`, -9.22%.
Then `Nc1ncc(-c2cccc(NC(=O)[C@@H]3CCCCN3)c2)cn1`, with 14.95%; and `CN1CCN(c2ncnc3c2CCN(C(=O)c2cccn2C)CC3)CC1`, with -4.99%.
For the compound `N#Cc1ccc(CN2CCCN(CCCn3cncn3)CC2)cc1`, the INHIBITION was found to be 65.3%.
Then `O=C(CN1CCCC(c2noc(C3CC3)n2)C1)N1CCCC1` (stereo unspecified), with 19.45%.
`CCc1n[nH]c(C2CN(C(=O)c3cc4c(s3)CCCC4)CCO2)n1` (stereo unspecified): the INHIBITION is reported as 20.28%.
For `OCC1CCCCN1CCn1ccnc1-c1ccc2c(c1)OCCO2` (stereo unspecified) the value was 63.46%; for `CC(C)c1noc(CCC(=O)NC(C)c2nnc3n2CCC3)n1` (stereo unspecified), 45.48%.
For `Cc1csc(N2CCN(C(=O)CCc3nccs3)CC2)n1` the value was -18.67%; for `Cc1cc(=O)n2ncnc2n1CC(O)COCc1ccccc1Cl` (stereo unspecified), 19.59%; for `NC(=O)N1CCCC(c2nc(-c3cccnn3)no2)C1` (stereo unspecified), 19.39%.
For `Cn1c(=O)[nH]c2cc(C(=O)OCC(F)F)ccc21` the value was -67.78%.
With `O=S(=O)(CC1CCCO1)Nc1cc(Cl)ccc1-n1cccn1` (stereo unspecified), the INHIBITION was -69.64%.
Then `O=C(O)c1csc(S(=O)(=O)Nc2c(F)cccc2-n2cccn2)c1`, with -51.5%; and `CCn1c(CN2CCCC(O)(c3ccc(F)cc3)CC2)cnc1SC` (stereo unspecified), with 49.87%; and `COc1ccc(CC(=O)N2CC[C@H](CO)[C@H](O)C2)c(OC)c1`, with 26.93%.
For `CC(=O)Nc1cccc(CN2CCCC2C(=O)Nc2nccs2)c1` (stereo unspecified), the INHIBITION was -4.48%.
Then `Cc1ccccc1CN(CCN(C)C)Cc1ccccc1C(=O)O`, with 4.12%.
Then `CNC(=O)[C@H]1C[C@H]2CN(Cc3cccc(C)c3)C[C@@H]1O2`, with 14.09%; and `Cc1cc(C(=O)N2CCc3c(ncn3CCc3ccccc3)C2)on1`, with 50.59%.
Then `CCC(=O)Nc1nnc(CCOc2ccc(OC)cc2)s1`, with -14.16%; and `Cc1cc(CN2CC[C@H]3[C@H]2CCN3S(C)(=O)=O)oc1C`, with -12.98%; and `OCCN(Cc1nc(-c2ccc3c(c2)OCO3)no1)Cc1cccs1`, with -49.59%.
Regarding `CC(C)C(=O)N1CCN(Cc2cnn(C)c2)CC2(CC(=O)N(C)C2)C1` (stereo unspecified), the INHIBITION came to -2.69%.
Then `Cc1ncc2c(n1)CN(CC(=O)Nc1c(C)nn(C)c1C)CC2`, with 64.16%; and `COC(=O)c1cc(C(=O)N2CCN(C)CC2)n(-c2ccccc2)n1`, with 15.4%.
As to `COc1ccc(C)cc1CN1CCN(Cc2nccn2C)C(C)C1` (stereo unspecified), the INHIBITION is 50.61%.
Then `O=C(c1ccc[nH]1)N1CCN(C(c2ccccc2)C(F)(F)F)CC1` (stereo unspecified), with 11.88%.
For `CN(C)c1cc(C(=O)N2CCCN(Cc3cscn3)CC2)ccn1` the value was 51.21%.
As for `O=C(O)CN1CCC2(CCc3ccccc32)CC1`, the INHIBITION is given as -2.19%.
For `CCS(=O)(=O)NCc1cccnc1N1CCCC(O)C1` (stereo unspecified) the value was -5.31%.
For `CCOc1ccccc1CNC(=O)NCC(c1cnn(C)c1)N(C)C` (stereo unspecified) the value was 71.95%; for `Cc1nc(C)n(C2CCCN(C(=O)COc3ccccc3)C2)n1` (stereo unspecified), -2.9%.
For `Cc1cccc(=O)n1CCC(=O)N1CC[C@](C)(O)[C@H](C)C1` the value was -4.52%; for `O=C1[C@@H]2CCN(Cc3ccoc3)C[C@@H]2OCCN1Cc1cccc(F)c1`, 20.41%.
`CC(Cn1cccn1)NCc1csc2c1CCCC2` (stereo unspecified): the INHIBITION is 49.88%.
Then `CC(=O)Nc1nc(CN2CCOC(Cn3cncn3)C2)cs1` (stereo unspecified), with -0.13%.
For `Cc1ccc(CN2CCN(c3ncccc3C(N)=O)CC2CCO)cc1` (stereo unspecified) the value was 3.92%; for `CCOC1COC2(CCN(Cc3ccc4c(c3)OCO4)CC2)C1` (stereo unspecified), -59.24%; for `CC(C)c1nc(C(=O)N2C[C@H](C(C)C)[C@@H](N)C2)cs1`, 58.69%.
On to `O=C(c1ccc(S(=O)(=O)N2CCNCC2)cc1)N1CCCC(O)C1` (stereo unspecified), for which the INHIBITION is 57.4%.
For `OC(CN1CCN(CCOCC(F)(F)F)CC1)c1ccccc1` (stereo unspecified) the value was 25.35%; for `CSCC[C@H](N)C(=O)NCc1cc2n(n1)CCCN(C1CCCCC1)C2`, -46.68%.
For `Cc1noc(C)c1C(=O)N1Cc2ncn(C)c2C(COCC(C)C)C1` (stereo unspecified) the value was 25.92%; for `O=C(NCC1CCC(c2nnc(-c3cccnc3)o2)CC1)C1CC1` (stereo unspecified), 43.77%.
For `Cc1cnn(CC2CCCCN2CC(=O)NCc2ccccn2)c1` (stereo unspecified) the value was 16.6%.
As to `CCn1cc(CNCCNc2ncc(Cl)cc2Cl)cn1`, the INHIBITION is given as -30.98%.
Then `Cn1nccc1-c1nc2c(cc1C(=O)O)CCN(CC1CC1)CC2`, with 52.66%.
On to `O=C1N(c2cccnc2)CCC12CCCN(Cc1ccoc1)C2` (stereo unspecified), for which the INHIBITION is listed as 16.39%.
Then `O=C(Nc1ccc(-c2nc3c([nH]2)CCNC3)cc1)N1CCCC1`, with -15.03%; and `CN(C)c1nc(NCCc2cnccn2)ncc1F`, with 44.19%; and `CN(C)C(=O)c1cnc2n1CCN(Cc1ccsc1)C2`, with 54.89%.
Then `CN1C(=O)C2(CC(=O)Nc3c2cnn3C(C)(C)C)c2c(Cl)cccc21` (stereo unspecified), with -20.78%; and `COc1ccc(Cl)cc1NC(=O)CCNc1ccc(C#N)cn1`, with 9.27%.
Then `Cc1nccn1CCC(=O)N1CCC2(CCC(=O)N(CC3CC3)C2)CC1`, with -63.27%; and `Cc1ocnc1C(=O)N(C)[C@@H]1CC[C@@H](n2ccnc2C)[C@@H]1O`, with -12.75%; and `CCn1c(=O)nc(N)c2c(-c3ccc(OC)cc3)csc21`, with -37.19%.
For `CC(=O)N1CCc2[nH]cnc2C12CCN(C(=O)Cc1ccccn1)CC2`, the INHIBITION is 39.58%.
Then `Cn1cc(C(=O)N2CC[C@@H]3[C@@H]2CCN3Cc2ccncc2)cn1`, with 70.31%; and `CN(C)c1nccc(N2CCO[C@H]3CN(Cc4nccn4C)C[C@H]32)n1`, with 11.6%.
For `CCN1CC(CN(C)Cc2nc(-c3cccc(Cl)c3)oc2C)CC1=O` (stereo unspecified), the INHIBITION is recorded as 32.26%.
For `COCCNc1nc(C2CCCC2)nc2c1CCNCC2` the value was 34.98%; for `COc1cccnc1NC(=O)c1ccc(COCC(F)(F)F)cc1`, -14.46%; for `COc1nc2c(cc1C(=O)N1CCCOC(CN3CCCC3)C1)CCC2` (stereo unspecified), -8.45%.
Then `Cc1occc1C(=O)N1CCC(C(O)c2ccc(Cl)cc2)CC1` (stereo unspecified), with 59.03%.
For `O=C(O)c1cccc(C2CCCN(S(=O)(=O)C3CC3)C2)c1` (stereo unspecified) the value was 47.68%.
For the compound `Cc1ccc(-c2noc(CN3CCOC(CN(C)C)C3)n2)cc1F` (stereo unspecified), the INHIBITION was -19.76%.
For the compound `Cc1nccn1CC1CCCN1S(=O)(=O)Cc1ccon1` (stereo unspecified), the INHIBITION was 60.31%.
